Measured values reported in PubChem BioAssay AID1159580 (chemical genetic matrix, 2015).
“And” between values parts separate entries of the source, which are not always exact repeats. Equal values may be shown once. The whole screen tested about 5,500 compounds, of which about 2,000 (36%) were called active. About 18% were inconclusive and are not listed. Rule as the data show it: active = normalized growth mostly below about 0.91 (no sharp cut-off); inconclusive = no clear call, values can overlap the other calls; inactive = mostly above about 0.92. Some of the results follow.

Assay: chemical genetic growth profiling, strain panel (AID 1159580);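 also: tested at 20 µM; growth read once vehicle control cultures reached saturation at 30 °C; 1 = growth at the plate median or of vehicle wells; lower values mean less growth of the strain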
Conditions: S. cerevisiae deletion strains, growth OD

Measured: normalized growth

CCCCOc1ccc(CC(=O)NO)cc1
inactive: locus YAL021C, strain ccr4, stronger effect = lower value 0.987 | locus YAL026C, strain drs2, stronger effect = lower value 0.983 | locus YAL030W, strain snc1, stronger effect = lower value 1 | locus YBL061C, strain skt5, stronger effect = lower value 0.996 | locus YBR009C, strain hhf1, stronger effect = lower value 0.953 | locus YBR021W, strain FUR4, stronger effect = lower value 1.02 | locus YBR023C, strain chs3, stronger effect = lower value 0.993 | locus YBR171W, strain sec66, stronger effect = lower value 0.98 | locus YBR229C, strain ROT2, stronger effect = lower value 1 | locus YBR231C, strain swc5, stronger effect = lower value 0.988 | locus YBR279W, strain paf1, stronger effect = lower value 1 | locus YCL011C, strain gbp2, stronger effect = lower value 0.99 | locus YCL016C, strain dcc1, stronger effect = lower value 0.967 | locus YCL029C, strain bik1, stronger effect = lower value 1 | locus YCL061C, strain MRC1, stronger effect = lower value 1.01 | locus YCL069W, strain vba3, stronger effect = lower value 0.973 | locus YCR088W, strain abp1, stronger effect = lower value 1 | locus YDL005C, strain med2, stronger effect = lower value 0.994 | locus YDL035C, strain GPR1, stronger effect = lower value 0.977 | locus YDL040C, strain nat1, stronger effect = lower value 0.998 | locus YDL074C, strain BRE1, stronger effect = lower value 0.964 | locus YDL101C, strain DUN1, stronger effect = lower value 0.99 | locus YDL134C, strain PPH21, stronger effect = lower value 0.965 | locus YDL185W, strain tfp1, stronger effect = lower value 1 | locus YDL192W, strain arf1, stronger effect = lower value 1.01 | locus YDR001C, strain nth1, stronger effect = lower value 0.991 | locus YDR069C, strain doa4, stronger effect = lower value 1 | locus YDR101C, strain arx1, stronger effect = lower value 0.988 | locus YDR137W, strain rgp1, stronger effect = lower value 0.857 | locus YDR150W, strain NUM1, stronger effect = lower value 0.992 | locus YDR159W, strain sac3, stronger effect = lower value 0.96 | locus YDR162C, strain NBP2, stronger effect = lower value 0.99 | locus YDR195W, strain ref2 0.94 | locus YDR297W, strain sur2, stronger effect = lower value 0.992 | locus YDR318W, strain mcm21, stronger effect = lower value 1.01 | locus YDR334W, strain swr1, stronger effect = lower value 1.02 | locus YDR335W, strain msn5, stronger effect = lower value 1.01 | locus YDR388W, stronger effect = lower value 1 | locus YDR392W, strain spt3, stronger effect = lower value 0.935 | locus YDR502C, strain sam2, stronger effect = lower value 0.997 | locus YEL003W, strain gim4, stronger effect = lower value 0.97 | locus YEL037C, strain rad23, stronger effect = lower value 0.993 | locus YEL061C, strain CIN8 (second series), stronger effect = lower value 0.994 | locus YEL061C, strain CIN8, stronger effect = lower value 0.996 | locus YER015W, strain faa2, stronger effect = lower value 1 | locus YER016W, strain bim1, stronger effect = lower value 0.997 | locus YER110C, stronger effect = lower value 1.02 | locus YER111C, strain swi4, stronger effect = lower value 0.996 | locus YER155C, strain BEM2 (second series), stronger effect = lower value 0.939 | locus YER155C, strain BEM2, stronger effect = lower value 0.994 | locus YER167W, strain BCK2, stronger effect = lower value 0.989 | locus YFR010W, strain ubp6, stronger effect = lower value 0.999 | locus YGL078C, strain dbp3, stronger effect = lower value 1 | locus YGL086W, strain mad1, stronger effect = lower value 1 | locus YGL167C, strain pmr1, stronger effect = lower value 1.01 | locus YGL173C, strain kem1, stronger effect = lower value 1.02 | locus YGL227W, strain vid30, stronger effect = lower value 0.993 | locus YGL240W, strain doc1, stronger effect = lower value 0.997 | locus YGL248W, strain PDE1, stronger effect = lower value 0.965 | locus YGL253W, strain hxk2, stronger effect = lower value 0.975 | locus YGR078C, strain PAC10, stronger effect = lower value 0.957 | locus YGR135W, strain pre9, stronger effect = lower value 1 | locus YGR229C, strain SMI1, stronger effect = lower value 0.916 | locus YGR252W, strain gcn5, stronger effect = lower value 0.878 | locus YHR013C, strain ard1, stronger effect = lower value 0.978 | locus YHR027C, strain rpn1, stronger effect = lower value 1.01 | locus YHR030C, strain SLT2, stronger effect = lower value 0.994 and 1.05 | locus YHR079C, strain IRE1 (second series), stronger effect = lower value 1.01 | locus YHR079C, strain IRE1, stronger effect = lower value 1 | locus YHR094C, strain hxt1, stronger effect = lower value 1 | locus YHR129C, strain ARP1, stronger effect = lower value 0.994 | locus YHR142W, strain chs7, stronger effect = lower value 0.961 | locus YHR200W, strain rpn10, stronger effect = lower value 1.01 | locus YIL066C, strain RNR3, stronger effect = lower value 0.915 | locus YIL073C, strain SPO22, stronger effect = lower value 0.974 | locus YIL125W, strain kgd1, stronger effect = lower value 0.997 | locus YIR030C, strain dcg1, stronger effect = lower value 1 | locus YJL092W, strain hpr5, stronger effect = lower value 0.997 | locus YJL095W, strain BCK1 (second series), stronger effect = lower value 1 | locus YJL095W, strain BCK1, stronger effect = lower value 0.959 and 1.01 | locus YJL115W, strain asf1, stronger effect = lower value 1 | locus YJL129C, strain trk1, stronger effect = lower value 0.966 | locus YJL134W, strain LCB3, stronger effect = lower value 0.996 | locus YJL154C, strain vps35, stronger effect = lower value 0.997 | locus YJL164C, strain tpk1, stronger effect = lower value 0.985 | locus YJL166W, strain qcr8, stronger effect = lower value 0.922 | locus YJL168C, strain set2, stronger effect = lower value 1 | locus YJL187C, strain SWE1 (second series), stronger effect = lower value 0.991
